From PubChem BioAssay (Tox21) come the findings set out here.

Assay [1] can be described thus: qHTS assay to identify small molecule antagonists of the estrogen related receptor (ERR) signaling pathway from Tox21 library - cell viability counter screen (AID 1224834). Note: nearly all actives have a fitted effect of over 30% in size. An outline of the steps: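 CellTiter-Fluor fluorescence, read after 30 min at 37 C, measures viability of ERR cells. Cells plated at 2,000/well and incubated 6 h before pin-tool compound addition, then exposed 17.5 hours at 37 C.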

Assay [2] concerns the target Luciferin 4-monooxygenase (Photinus pyralis) (UniProt P08659). Kind of assay: qHTS assay to identify small molecule inhibitors of firefly luciferase (AID 1224835). Note: nearly all actives have a fitted effect of over 25% in size. Note: potency is the fitted concentration of half-maximal effect. A digest of the protocol: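 Biochemical qHTS: compounds run as interplate titrations against purified firefly enzyme, with D-luciferin and ATP each at its KM concentration. Light output recorded by CCD imaging.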

Assay [3] can be described thus: qHTS assay to identify small molecule agonists of the constitutive androstane receptor (CAR) signaling pathway - cell viability counter screen (AID 1224836). Note: series mostly up to about 92 µM; nearly all actives have a fitted effect of over 45% in size. A digest of the protocol: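 Multiplexed viability check: HepG2-CYP2B6-hCAR cells, 15-point compound dosing, 0.75 uM PK11195 final, 23 h at 37 C, CellTiter-Fluor fluorescence.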
Assay [4] can be described thus: qHTS assay to identify small molecule antagonists of the constitutive androstane receptor (CAR) signaling pathway - cell viability counter screen (AID 1224837). Note: series mostly up to about 92 µM; nearly all actives have a fitted effect of over 45% in size. An outline of the steps:
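Cytotoxicity counter-screen: CellTiter-Fluor fluorescence after 23 h compound exposure (15-point qHTS) in double-stable HepG2-CYP2B6-hCAR cells, with 50 nM CITCO added.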
On the technique in general: In qHTS, concentration-response curves come from the screen itself.

For assay [5], the target named is Nuclear receptor subfamily 1 group I member 3 (Homo sapiens) (UniProt Q14994). Kind of assay: qHTS assay to identify small molecule antagonists of the constitutive androstane receptor (CAR) signaling pathway (AID 1224838).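 Note: HepG2 cells stably expressing hCAR with CYP2B6 luciferase reporter stimulated by CITCO; nearly all actives have a fitted effect of over 40% in size.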 A digest of the protocol:
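Antagonism measured as luciferase signal (ONE-Glo, 30 min, room temperature) in CAR-stimulated cells: HepG2-CYP2B6-hCAR double-stable line exposed 24 hr at 37 C to compound in a 15-point series plus 50 nM CITCO.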

For assay [6] the target is unchanged. Kind of assay: qHTS assay to identify small molecule agonists of the constitutive androstane receptor (CAR) signaling pathway (AID 1224839).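 For activation: HepG2 cells stably carrying human CAR and a CYP2B6 luciferase reporter; series mostly up to about 92 µM.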 Note: nearly all actives have a fitted effect of over 15% in size. Note: potency is the fitted concentration of half-maximal effect. A digest of the protocol:
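Using human hepatoma HepG2 cells engineered with hCAR and a CYP2B6-2.2kb reporter, 15-concentration compound series were incubated 24 h alongside PK11195 at 0.75 uM final, with luminescence quantified afterwards.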

A short description of assay [7]: qHTS assay to identify small molecule antagonists of the estrogen related receptor signaling pathway with the pleiotropic PPARgamma coactivator (PGC) from Tox21 10K library - cell viability counter screen (AID 1224840; active = well fitted cell-killing curve with a large enough effect in the repeat runs, not every such curve was filed as active; note: nearly all actives have a fitted effect of over 40% in size). A digest of the protocol: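 Counter-screen for cytotoxicity: after 17.5 h compound exposure at 37 C, CellTiter-Fluor reagent added to PGC/ERR cells for 30 min and fluorescence read. Cells were seeded at 2,000 per well 6 h before dosing.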

The target in assay [8] is Thyrotropin receptor (Homo sapiens) (UniProt P16473). The experiment in a line: qHTS assay to identify small molecule agonists of the thyroid stimulating hormone receptor (TSHR) signaling pathway (AID 1224843; calls by dose curve; note: nearly all actives have a fitted effect of over 45% in size). An outline of the steps: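 HEK293/TSHR, 800 cells/well; cpd 30 min RT; add cAMP-d2 + anti-cAMP-cryptate, 1 h RT; fluorescence read on plate reader. 15-pt titration, n=3.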
Chain of Thyrotropin receptor (Homo sapiens) (P16473 whole entry, looked up): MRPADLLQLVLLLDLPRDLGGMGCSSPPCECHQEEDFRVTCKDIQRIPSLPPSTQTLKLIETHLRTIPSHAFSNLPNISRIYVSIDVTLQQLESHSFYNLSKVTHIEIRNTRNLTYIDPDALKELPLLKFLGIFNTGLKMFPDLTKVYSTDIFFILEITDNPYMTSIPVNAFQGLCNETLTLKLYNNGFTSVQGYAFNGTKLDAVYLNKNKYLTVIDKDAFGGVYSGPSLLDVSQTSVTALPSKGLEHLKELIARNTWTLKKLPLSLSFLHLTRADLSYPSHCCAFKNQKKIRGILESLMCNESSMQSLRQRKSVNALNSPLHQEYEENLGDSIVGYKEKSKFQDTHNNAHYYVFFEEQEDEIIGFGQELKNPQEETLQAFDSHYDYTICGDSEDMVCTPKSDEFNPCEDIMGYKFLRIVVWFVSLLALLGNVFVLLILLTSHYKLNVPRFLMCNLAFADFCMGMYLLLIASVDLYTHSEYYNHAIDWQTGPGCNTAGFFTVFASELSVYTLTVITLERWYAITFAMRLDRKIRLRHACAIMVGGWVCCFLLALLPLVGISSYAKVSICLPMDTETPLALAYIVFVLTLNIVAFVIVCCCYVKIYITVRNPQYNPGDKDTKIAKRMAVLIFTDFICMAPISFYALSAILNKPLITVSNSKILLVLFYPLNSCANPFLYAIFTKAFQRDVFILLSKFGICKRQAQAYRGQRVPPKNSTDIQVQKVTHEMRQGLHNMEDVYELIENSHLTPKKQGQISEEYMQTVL

The nature of assay [9]: qHTS assay to identify small molecule agonists of the hypoxia (HIF-1) signaling pathway - cell viability counter screen (AID 1224844; calls by dose curve; note: nearly all actives have a fitted effect of over 50% in size). An outline of the steps:
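Cytotoxicity measured by CellTiter-Glo ATP luminescence in the wells also read for beta-lactamase signal. Cells were HRE-bla ME-180 (2,000/well, 0.5% dialyzed FBS), exposed to compounds for 17 h at 37C.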

The nature of assay [10]: qHTS assay to identify small molecule agonists of H2AX (AID 1224845; active = well fitted activation curve with a large enough effect in the signal ratio in the repeat runs, not every such curve was filed as active; the % refers to the signal ratio). An outline of the steps:
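Wild-type CHO-K1 cells, plated overnight, exposed 3hr at 37C to 15 concentrations (0.76% DMSO final). Lysed, then HTRF anti-pH2AX (S139) cryptate and anti-H2AX-d2 antibodies, 24 hr room temperature; 665/620 nm emission read.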

A short description of assay [11]: qHTS assay to identify small molecule agonists of H2AX - cell viability counter screen (AID 1224847; calls by dose curve; note: top concentration of the series differs between compounds; nearly all actives have a fitted effect of over 30% in size). A digest of the protocol:
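After overnight plating of 1000 CHO-K1 cells per well, a 15-concentration compound series was applied for 3 hr at 37C. Luminescence from CellTiter-Glo, read following 30 min at room temperature, reflected cell viability.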

Assay [12] can be described thus: qHTS RealTime-Glo MT Cell Viability Assay in HepG2 cells - 24 hour (AID 1224867). Note: nearly all actives have a fitted effect of over 50% in size. A digest of the protocol:
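Luminescence read-out: viable HepG2 cells reduce a prosubstrate to a NanoLuc substrate, giving a signal proportional to live cell number. Reads taken at 0, 8, 16, 24, 32 and 40 h of compound exposure at 37 C.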

Assay [13] is described as follows: qHTS RealTime-Glo MT Cell Viability Assay in HEK293 cells - 32 hour (AID 1224868). Note: top concentration of the series differs between compounds; nearly all actives have a fitted effect of over 50% in size. An outline of the steps: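 Nonlytic real-time viability readout: viable cells convert prosubstrate to NanoLuc substrate, giving luminescence proportional to live cell number. HEK293, 600 cells/well, compound added after 5 h, continuous culture at 37 C.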
A short description of assay [14]: A CellTox Green Cytotoxicity Assay to monitor cytotoxicity in HEK293 cells - 0 hour (AID 1224869). Note: nearly all actives have a fitted effect of over 50% in size. An outline of the steps: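 Fluorescence from a DNA-binding dye excluded by viable cells was measured repeatedly in the same HEK293 wells (600 cells/well) during continuous compound exposure at 37 C. Each assay gives one read point: 0, 8, 16, 24, 32 or 40 h.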
Assay [15] in a line: qHTS assay to identify small molecule agonists of the hypoxia (HIF-1) signaling pathway (AID 1224846; active = well fitted activation curve with a large enough effect in the signal ratio in the repeat runs, not every such curve was filed as active; the % refers to the signal ratio). An outline of the steps:
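Compounds added to ME-180 cells carrying hypoxia-response-element beta-lactamase reporter (0.5% dialyzed FBS, 5 h preplating), 17 h at 37C; agonist activity detected by CCF4-AM B/G FRET read-out.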

Several values for one entry are separate records, joined by “and”; a condition that tells them apart may be missing. Identical values can stand only once. A number with no mark means an inactive call. Records with an inconclusive call do not appear. Activity calls are given as the source filed them. Unless noted, calls come from the whole dose curve; as a rule, active = well fitted curve in the direction sought with a large enough effect in the repeat runs; inconclusive = weak or mixed curves; inactive = no such curve, though single readings can be large; an effect the other way counts as inactive or inconclusive.

Chain of Nuclear receptor subfamily 1 group I member 3 (Homo sapiens) (Q14994 whole entry, looked up): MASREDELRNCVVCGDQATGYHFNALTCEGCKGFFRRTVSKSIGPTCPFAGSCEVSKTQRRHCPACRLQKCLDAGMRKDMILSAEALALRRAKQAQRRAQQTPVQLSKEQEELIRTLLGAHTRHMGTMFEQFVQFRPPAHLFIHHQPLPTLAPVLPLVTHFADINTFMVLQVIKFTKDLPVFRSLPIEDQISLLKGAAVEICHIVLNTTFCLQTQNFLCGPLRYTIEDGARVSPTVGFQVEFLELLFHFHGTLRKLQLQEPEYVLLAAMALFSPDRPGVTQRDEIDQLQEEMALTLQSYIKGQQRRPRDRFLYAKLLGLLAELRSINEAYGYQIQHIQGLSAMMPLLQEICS
Chain of Luciferin 4-monooxygenase (Photinus pyralis) (P08659 whole entry, looked up): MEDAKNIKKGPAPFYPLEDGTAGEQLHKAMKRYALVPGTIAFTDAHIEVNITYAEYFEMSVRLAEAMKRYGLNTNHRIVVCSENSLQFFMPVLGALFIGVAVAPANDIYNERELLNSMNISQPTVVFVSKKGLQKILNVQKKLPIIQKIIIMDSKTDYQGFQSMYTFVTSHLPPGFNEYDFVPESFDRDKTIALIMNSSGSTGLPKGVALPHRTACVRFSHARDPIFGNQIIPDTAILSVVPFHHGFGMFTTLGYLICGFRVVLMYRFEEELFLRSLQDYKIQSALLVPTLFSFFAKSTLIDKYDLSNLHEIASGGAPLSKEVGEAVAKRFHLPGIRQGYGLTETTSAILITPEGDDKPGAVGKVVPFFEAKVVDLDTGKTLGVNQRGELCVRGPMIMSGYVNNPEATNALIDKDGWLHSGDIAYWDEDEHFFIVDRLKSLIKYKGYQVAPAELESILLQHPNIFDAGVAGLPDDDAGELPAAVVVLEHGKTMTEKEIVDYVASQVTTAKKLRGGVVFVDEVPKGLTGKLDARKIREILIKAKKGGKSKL

On to `Cc1oncc1C(=O)Nc1ccc(C(F)(F)F)cc1`, for which the Potency result in assay [1], in assay [3], in [4], in assay [5], in assay [7] and in assay [8] was “inactive” throughout. Further, the Potency result in assay [9], in [10], in assay [11], in assay [12], in [13] and in assay [14] was “inactive” each time. Besides, the Potency in [2] is 39.9 µM (active); in [6], 770 nM (active) and 1.06 µM (active).

Turning to `COCC(O)CO` (centres undefined), the Potency entry in assay [1], in [2], in [3], in [4], in [5] and in [6] was “inactive” in each case. For the same molecule, the Potency result in [7], in assay [8], in assay [9], in assay [10], in [12] and in assay [13] was “inactive” each time. Besides, in assay [14], the Potency result was “inactive”. In addition, in [15], the call was inactive.

As for `Cc1cc(OI)c(C(C)C)cc1-c1cc(C(C)C)c(OI)cc1C`, the Potency entry in assay [1], in [2], in [3], in assay [4], in [5] and in assay [6] was “inactive” in each case. Also, the Potency result in assay [7], in assay [8], in [9], in assay [10], in [11] and in assay [12] was “inactive” each time. For the same molecule, the Potency entry in assay [13] is “inactive”. In addition, in assay [15], the result was inactive.

On to `Cc1cnc(C)c(C)n1`, for which the Potency entry in [1], in [2], in assay [3], in assay [4], in assay [5] and in assay [6] was “inactive” each time. Moreover, the Potency result in [7], in [8], in assay [9], in assay [10], in assay [11] and in assay [12] was “inactive” each time. In addition, the Potency entry in assay [13] and in assay [14] was “inactive” in each case. The outcome in assay [15] was inactive.

With `CCCCCCCCCOC(C)=O`, the Potency entry in assay [1], in assay [2], in [3], in assay [4], in [5] and in assay [6] was “inactive” in each case. The Potency result in [7], in assay [8], in assay [9], in assay [10], in assay [11] and in assay [12] was “inactive” throughout. The Potency result in assay [13] and in assay [14] was “inactive” in each case. The result in [15] was inactive.

Take `CC(C)(CCl)c1ccccc1`: the Potency entry in [1], in assay [2], in [3], in [4], in assay [5] and in [6] was “inactive” in each case. In addition, the Potency entry in assay [7], in assay [8], in assay [9], in [10], in [11] and in assay [12] was “inactive” throughout. Moreover, the Potency result in [13] and in [14] was “inactive” throughout. The outcome in [15] was inactive.

As for `CC1=C(C=O)C(C)(C)CCC1`, the Potency entry in [1], in [2], in assay [3], in assay [4], in assay [5] and in [6] was “inactive” each time. Also, the Potency result in assay [7], in [8], in assay [9], in [10], in assay [11] and in assay [12] was “inactive” in each case. Also, in [14], the Potency entry was “inactive”. In addition, the molecule was called inactive in [15].

Take `Cc1ccc(S)cc1`: the Potency entry in assay [1], in assay [2], in assay [3], in assay [4], in assay [5] and in assay [6] was “inactive” throughout. The Potency result in assay [7], in assay [8], in assay [9], in [12], in assay [13] and in [14] was “inactive” in each case. For the same molecule, the outcome in assay [15] was inactive.
